In ChEMBL document CHEMBL1157539, “Thousands of chemical starting points for antimalarial lead identification” (Nature, 2010):

Key:
Type in all cases: functional
Plasmodium falciparum [1] = assay: GSK_TCMDC: Inhibition of Plasmodium falciparum 3D7 in whole red blood cells, using parasite LDH activity as an index of growth. Test compounds present at 2uM
Plasmodium falciparum [2] = assay: GSK_TCMDC: Inhibition of Plasmodium falciparum Dd2 in whole red blood cells, using parasite LDH activity as an index of growth. Test compounds present at 2uM
HepG2 = assay: GSK_TCMDC: Percent inhibition of human HepG2 cell line. Test compounds present at 10uM.

SMILES	Inhibition (Plasmodium falciparum [1]) [%]	Inhibition (Plasmodium falciparum [2]) [%]	Inhibition (HepG2) [%]
CN(C)CCNCc1nc(-c2ccc3c(Nc4ccc(Cl)cc4F)ccnc3c2)cs1	100	100	0
O=C(O)C(F)(F)F.c1ccc2[nH]c(-c3ccc(-c4ccc(CNC5CC5)cc4)s3)nc2c1	91	19	25
O=C(O)C(F)(F)F.O=[N+]([O-])c1cccc(CNCC2CCN(Cc3ccc(O)cc3)CC2)c1	98	5	8
CCCN1CCN(CC(O)CNC(=O)Nc2ccc(Cl)cc2)CC1.O=C(O)C(F)(F)F (configuration not stated)	100	100	6
CC(C)(C)c1ccc(CN2CCC(CNC(=O)c3cc(-c4cccc(Cl)c4)cs3)C2)cc1.O=C(O)C(F)(F)F (configuration not stated)	100	83	44
COc1ccc(C2CC(c3ccccc3)=NN2C(=O)c2ccc(Br)o2)cc1 (configuration not stated)	96	45	6
O=c1cc(NCCCN(Cc2cc3c(Cl)cc(Cl)cc3[nH]2)Cc2cc3c(Cl)cc(Cl)cc3[nH]2)[nH]c2ccccc12	87	80	23
CC12CCC(C(=O)N(CC(O)Cn3c4ccc(Cl)cc4c4cc(Cl)ccc43)C1=O)C2(C)C (configuration not stated)	100	99	0
CN1CCC(Oc2ccc(CN3CC[C@H](NC(=O)c4cc(F)cc(F)c4)C3)c3ccccc23)C1.O=C(O)C(F)(F)F (some centres not stated)	98	23	26
Cc1noc(C)c1-c1cccc(CNCc2cccc(-c3ccc(-c4nc5cc(C(F)(F)F)ccc5[nH]4)s3)c2)c1.O=C(O)C(F)(F)F	100	95	23
CCCCCCCCOc1c(OCC)cc(Cc2cnc(N)nc2N)cc1OCC	80	0	25
COc1ccc(CNCc2ccc(-c3ccc(-c4nc5cc(F)ccc5[nH]4)cc3)cc2)cc1.O=C(O)C(F)(F)F	99	83	70
CCCN(CCC)CCCOc1ccc(C(=O)c2c(-c3ccc(OCCCN(CCC)CCC)cc3)oc3ccc(Cl)cc23)cc1.Cl	96	95	100
Cc1cccc2nc(-c3cccc(-c4ccc(CNCc5cccc(N)c5)cc4)c3)[nH]c12.O=C(O)C(F)(F)F	100	93	19
Cc1nc2ccc(Nc3nccc(-c4c(-c5cccc(NC(=O)c6c(F)cccc6F)c5)nn5ccccc45)n3)cc2nc1C	91	45	55
COc1ccc(Cl)cc1NC(=O)Nc1ccnc2ccccc12	100	44	13
O=C(O)C(F)(F)F.c1ccc2c(c1)CN(CC1CC1)CC1(CCN(Cc3c[nH]c4cnccc34)CC1)O2	100	14	30
O=C(NCc1ccc(F)cc1)Nc1ccc(-c2cccc(-c3nc4cc(C(F)(F)F)ccc4[nH]3)c2)cc1	100	92	41
Cc1ccc(O)cc1C[C@@H]1C(=O)CC[C@@]2(C)[C@H]1CC[C@]2(C)O	96	0	4
CC(Cc1ccc(NC(=O)c2ccc(CC(C)NCc3ccc(Cl)cc3)cc2)cc1)NCCc1cccc(Cl)c1 (configuration not stated)	100	75	95

SMILES	Inhibition (Plasmodium falciparum [1]) [%]	Inhibition (Plasmodium falciparum [2]) [%]	Inhibition (HepG2) [%]
CCCC(=O)Nc1ccc(OCCCCN(Cc2ccccc2C(F)(F)F)c2ccc(C(F)(F)F)c(C#N)c2)cc1	94	94	6
CC(C)(CNC(=O)C1CCN(CC2CCCCC2)CC1)c1nc(-c2ccc(Cl)c(O)c2)c(-c2ccncc2)[nH]1.Cl	98	31	0
Cl.Cn1ccnc1S(=O)(=O)CCNCc1ccc(-c2ccc3ncnc(Nc4ccc(OCc5cccc(F)c5)c(Cl)c4)c3c2)o1	100	94	0
Cc1cccc2nc(-c3cccc(-c4ccc(NC(=O)c5ccc(=O)[nH]n5)cc4)c3)[nH]c12	100	27	18
N#CC(NC(=O)C=Cc1ccccc1)c1ccccc1 (configuration not stated)	95	3	3
COc1ccc(CNc2ccnc3cc(OC)ccc23)cc1	100	74	7
COc1ccccc1CCNc1nc(C)cc(N[C@@H](Cc2ccccc2)C(=O)Nc2ccccc2)n1.O=C(O)C(F)(F)F	100	86	30
COc1ccc(CN2CCC(CNCC(c3ccccc3)c3ccccc3)CC2)cc1.O=C(O)C(F)(F)F	100	95	84
Cc1cc(N[C@@H](Cc2ccccc2)C(=O)Nc2ccccc2)nc(NCCc2ccccn2)n1.O=C(O)C(F)(F)F	97	50	0
COc1ccc(-c2cccc(NC(=O)c3ccc(Cl)cc3)c2)cc1CN1CCNCC1.O=C(O)C(F)(F)F	96	22	52
CCn1cc(C=C2Oc3c(ccc(O)c3CN3CCCCC3C)C2=O)c2ccccc21 (configuration not stated)	94	80	0
C#CCNCc1ccc(-c2cccc(-c3nc4cccc(C)c4[nH]3)c2)cc1.O=C(O)C(F)(F)F	100	32	0
FC(F)(F)c1cnc(Sc2nnc(-c3ccncc3)o2)c(Cl)c1	96	96	10
CN1CCN(c2ccc(Nc3ncc([N+](=O)[O-])c(Nc4ccccc4O)n3)cc2)CC1.O=C(O)C(F)(F)F	100	97	98
CC(C)CCN1CCCN(Cc2ccc(C(=O)Nc3ccc(Cl)cc3)cc2)CC1.O=C(O)C(F)(F)F	94	15	46
CN(CCN1CCC(c2c[nH]c3ccccc23)CC1)c1ccc(-c2nc3cc(Cl)c(Cl)cc3[nH]2)cc1	100	100	22
CCOc1ccc2nc(NC(=O)c3csnn3)sc2c1	100	98	6
CCN(CC)Cc1cccc(-c2cc3c(-c4ccc(C(=O)O)c(C(C)C)c4)ccnc3[nH]2)c1OC.O=C(O)C(F)(F)F	99	99	57
CN(C)C(CNC(=O)c1cc(-c2ccncc2)c(-c2cc3ccccc3[nH]2)o1)c1ccccc1.O=C(O)C(F)(F)F (configuration not stated)	96	62	3
Cl.O=S(=O)(Nc1ccc2nccc(N3CCNCC3)c2c1)c1ccc(-c2ccccc2)cc1	100	0	0

SMILES	Inhibition (Plasmodium falciparum [1]) [%]	Inhibition (Plasmodium falciparum [2]) [%]	Inhibition (HepG2) [%]
CCN(CCCN1CCCCC1)c1cc(C)nc(Nc2ccc(C)cc2C(F)(F)F)n1.O=C(O)C(F)(F)F	100	35	23
CC(C)CNC(=O)CN1C(=O)C(c2ccccc2)(c2ccccc2)N=C1N	94	46	15
CCCCCCCCc1c(C)nc(C)c(I)c1O	91	77	5
COc1ccc(OCCCN2CCN(CC(c3ccc(F)cc3)N3CCN(C(C)C)CC3)CC2)c2ccccc12.O=C(O)C(F)(F)F (configuration not stated)	100	32	30
Oc1cc2c(cc1CN1CCN(Cc3ccc(Cl)s3)CC1)CCC2	98	76	7
O=C(/C=C/c1ccc(Cl)c(Cl)c1)NCCCCCN1CCC(CCNC(=O)c2snnc2-c2ccccc2)CC1	89	1	54
Cc1ccc(-c2cc(C(=O)Nc3ccc(S(=O)(=O)N4CCOCC4)cc3)[nH]n2)c(O)c1C	91	45	18
Cc1nnc(-c2cccc(Nc3ccnc4cc(-c5nccs5)ccc34)c2)o1.Cl	95	89	38
COCCN(C)CCCOc1cc2c(cc1OC)ncn2-c1cc(OCc2ccccc2C(F)(F)F)c(C(N)=O)s1.Cl	98	49	24
CNC(=O)/C=C/c1cc(NC(=O)Nc2cc(C)nc3c(F)cccc23)ccc1OC	98	70	0
O=C(/C=C/c1ccc(Cl)c(Cl)c1)NCCCCCCN1CCCN(C(=O)Nc2ccc(F)c(Cl)c2)CC1	98	1	30
CC(Oc1ccc(Cl)cc1)C(=O)N(C)C1CCN(CCCCCNC(=O)/C=C/c2ccc(Cl)c(Cl)c2)CC1 (configuration not stated)	85	10	61
Cc1csc(-c2nc(NCc3cccnc3)ncc2-c2ccsc2)n1	87	74	0
COc1ccccc1C(=O)N1CCN(Cc2cccs2)CC1	96	1	87
CCn1cc(C(=O)O)c(=O)c2cc(F)c(N3CCN(S(=O)(=O)c4ccc(N)cc4)CC3)cc21	90	79	0
COc1cccc(-c2csc(C(=O)NCC3CCN(Cc4ccc(C(C)(C)C)cc4)C3)c2)c1.O=C(O)C(F)(F)F (configuration not stated)	95	10	30
COc1ccc(-c2nc3cccnc3n2CC(=O)Nc2c(C)cc(C)cc2C)c(OC)c1	91	21	77
COc1ccc(C(=O)O)cc1OCc1ccccc1	99	0	0
N=C(N)CCN(Cc1ccc(Cl)cc1)c1ccc(Cl)cc1	96	92	22
